Consider 40 compounds from PubChem BioAssay.

Activity calls are given as the source filed them. The rule behind the calls is not given here.

The target of the assay is Pantothenate synthetase (Mycobacterium tuberculosis (strain ATCC 25618 / H37Rv)) (UniProt P9WIL5). In words: Recombinant Mtb pantothenate synthetase (PanC) inhibitors, coupled enzyme, confirmatory (AID 375).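 Note: 0% = full reaction with vehicle and 100% = no enzyme background.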 The settings on record: coupled enzyme assay; at 10 µM, active compounds read high.
Chain of Pantothenate synthetase (Mycobacterium tuberculosis (strain ATCC 25618 / H37Rv)) (P9WIL5 whole entry, looked up): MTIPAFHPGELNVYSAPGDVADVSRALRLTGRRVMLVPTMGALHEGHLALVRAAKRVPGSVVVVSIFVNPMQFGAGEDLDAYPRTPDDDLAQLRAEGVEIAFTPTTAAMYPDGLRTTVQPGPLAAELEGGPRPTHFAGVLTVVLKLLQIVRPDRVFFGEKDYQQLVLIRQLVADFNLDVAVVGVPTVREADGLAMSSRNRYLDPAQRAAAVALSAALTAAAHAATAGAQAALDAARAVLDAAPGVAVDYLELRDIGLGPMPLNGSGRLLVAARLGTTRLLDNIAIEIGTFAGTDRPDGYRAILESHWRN
For `CC(=O)N(C(C)=O)c1c(C#N)c(C)n(-c2ccccc2)c1C(=O)c1ccccc1`, the inhibition is 0% (inactive). For `COC(=O)c1sc(N2C(=O)C(O)=C(C(=O)c3ccc(C)o3)C2c2ccc(F)cc2)nc1C` (stereo not given), the inhibition is 8% (inactive). With `Cc1cccc(-c2nnn(CC/C(N)=N/O)n2)c1`, the inhibition was 3% (inactive). For the compound `CCOC(=O)C(CC)n1nc(C)n2c(cc3sccc32)c1=O` (stereo not given), the inhibition is 4% (inactive). Then `O=C(COc1ccc2c(c1)OCO2)NC12CC3CC(CC(C3)C1)C2`, with 4% (inactive); and `CCS(=O)(=O)N1CCC(C(=O)NCCc2ccc(C)cc2)CC1`, with 0% (inactive). Then `CCOC(=O)C1CCCN(Cc2nc(N)nc(Nc3ccc(C)cc3)n2)C1` (stereo not given), with 0% (inactive); and `O=C(NCc1ccco1)C1Cc2ccccc2CN1S(=O)(=O)c1ccccc1F` (stereo not given), with 1% (inactive); and `CN1CCN(c2nc3c(c(=O)[nH]c(=O)n3C)n2CCSc2nc3ccccc3s2)CC1`, with 8% (inactive). Then `COc1ccc(N(C)C(=O)CCS(=O)(=O)c2cccc3nonc23)cc1`, with 1% (inactive); and `CCN(CC)CCCN1C(=O)C(O)=C(C(C)=O)C1c1cccc(OC)c1` (stereo not given), with 0% (inactive). In the case of `O=P(O)(O)C(O)C(F)(F)C(F)(F)C(F)(F)C(F)F` (stereo not given), the inhibition was 0% (inactive).

Consider `COc1cc(-c2nnc(SCC(=O)c3ccc(C)cc3)o2)cc(OC)c1OC`, for which the inhibition is 0% (inactive). Then `CCOC(=O)c1ccc(CC2S/C(=C(\C#N)C(C)=O)NC2=O)cc1` (stereo not given), with 10% (inactive).

`Cn1c(C(=O)NCC2CCCO2)cc2c(=O)[nH]c3ccccc3c21` (stereo not given): the inhibition is 8% (inactive).

`CCCCOc1ccc(-c2nnc(N)s2)cc1`: the inhibition is 0% (inactive).

On to `COCCn1cc(C(=O)NCCCN2CCC(C)CC2)c2c3ccccc3n(C)c2c1=O`, for which the inhibition was 2% (inactive). For the compound `CCOC(=O)CSc1nc2ccccc2n2cnnc12`, the inhibition is 0% (inactive). On to `CC1(C)NC(=O)N(CC(O)CN2CCCC2)C1=O` (stereo not given), for which the inhibition is 2% (inactive). Then `CCOC(=O)CSc1nnc(Cn2c(=O)sc3ccccc32)n1C`, with 0% (inactive); and `CC1Cc2nc(SCC(=O)Nc3nccs3)n(C)c(=O)c2S1` (stereo not given), with 0% (inactive). Then `CC1(C(=O)CSc2nc3ccccc3s2)CCC(=O)O1` (stereo not given), with 0% (inactive); and `CCCS(=O)(=O)N1CCCC(C(=O)NC2CCCC(C)C2C)C1` (stereo not given), with 0% (inactive).

`COc1cccc(-n2c(CNc3ccc(F)cc3)nnc2SCC(N)=O)c1`: the inhibition was 0% (inactive).

Consider `CCCC1CCC(C(=O)Nn2cnc3ccccc3c2=O)CC1` (stereo not given), for which the inhibition was 1% (inactive). Turning to `O=C(CN1C(=O)CC(c2ccco2)Sc2ccccc21)Nc1ccc2c(c1)OCCO2` (stereo not given), the inhibition is 3% (inactive). Turning to `O=C(C(c1ccccc1)c1ccccc1)N1CCN(Cc2ccccn2)CC1`, the inhibition was 0% (inactive). For `COC(=O)CN(c1ccc(OC)cc1)S(=O)(=O)c1ccc(OC)c(OC)c1`, the inhibition was 0% (inactive). The same measure for `CCC(=NC(C)c1ccccc1)c1c(O)n(C)c(=O)n(C)c1=O` (stereo not given): 0% (inactive); for `CSc1ccccc1NC(=O)c1c(Br)cnn1C`: 0% (inactive); for `CCn1c(NCc2ccc(N(C)C)cc2)nc2ccccc21`: 0% (inactive). As for `O=c1ccc(S(=O)(=O)N2CCC(Cc3ccccc3)CC2)c[nH]1`, the inhibition was 0% (inactive). As for `CCCCN(Cc1cc2cc(OC)ccc2[nH]c1=O)C(=O)c1ccccn1`, the inhibition was 1% (inactive). On to `CN1CCN(S(=O)(=O)c2ccc(NC(=O)Nc3cccc(Cl)c3)cc2)CC1`, for which the inhibition was 1% (inactive). The same measure for `COC(=O)CSC1=C(C#N)C(c2ccc(F)cc2)CC(=O)N1` (stereo not given): 0% (inactive); for `COc1cc(C2c3c(n[nH]c3C)C(=O)N2c2ccc(C)cc2)ccc1O` (stereo not given): 0% (inactive). The same measure for `COc1ccc(C(C(C(=O)c2ccco2)N2CCOCC2)N2CCOCC2)cc1` (stereo not given): 11% (inactive); for `CC1CCCCC1NC(=O)C1CCN(C(=O)NC2CCCCC2)CC1` (stereo not given): 0% (inactive).

`O=c1oc2cc(O)ccc2c2oc3cc(O)ccc3c12`: the inhibition was 7% (inactive). The same measure for `CC1CCN(S(=O)(=O)c2ccc(Br)s2)CC1`: 0% (inactive).
